From PubChem BioAssay
Hits are enriched below; roughly 3.5% of the tested compounds scored in any of these assays.
MITF inh: inhibitors of human MITF; inhibition, % at 2.6 µM; 650,000 compounds, 0.91% hits; AID 1259374; AlphaScreen MITF homodimerization, bead proximity signal; in the data active = inhibition above about 50%;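 note: 0% = vehicle wells with protein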
TEAD-YAP inh: TEAD-YAP interaction inhibition. AID 1259422. HEK-TIYL cells, TEAD-Gal4/YAP UAS-luciferase luminescence. 640,000 compounds, 1.4% hits. inhibition, % at 9.12 µM; in the data active = inhibition above about 32%;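 note: 0% = median of test compound wells and 100% = reference inhibitor wells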
GPR151 ag: human GPR151 activation | Q8TDV0 | PathHunter beta-arrestin GPR151 cells, luminescence | activation, % at 11.2 µM | 650,000 compounds, 1% hits | AID 1508602; in the data active = activation above about 4.9%;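 note: 0% = median of compound wells and 100% = cells with positive control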
FBW7 activator: activators of human E3 ligase FBW7; normalized activity (activation), % at 26.1 µM; 650,000 compounds, 0.13% hits; Q969H0; AlphaScreen FBW7–phospho-cyclin E peptide binding, activator screen; in the data active = normalized activity above about 1.9%;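 note: purified mutant Fbw7 with reduced substrate affinity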
Active calls of the source: *.

Screening Cc1ccc(O)c(N/C=C/C(=O)c2cccs2)c1 returned MITF inh 2, TEAD-YAP inh 54*, GPR151 ag -1 and FBW7 activator 1.
`CN1C(=O)C(O)(CC(=O)c2ccc(F)cc2)c2ccccc21` (stereo not given) gave MITF inh -6, TEAD-YAP inh 1, GPR151 ag 4 and FBW7 activator 0.
`CC1=C(C(=O)Nc2ccccc2)C(c2ccccc2Cl)C(C#N)=C(SCC(N)=O)N1` (stereo not given) gave MITF inh -6, TEAD-YAP inh -6, GPR151 ag 0 and FBW7 activator 0.
Screening COCc1c(C(=O)N/N=C\c2ccc(O)cc2O)nnn1-c1nonc1N returned MITF inh 34, TEAD-YAP inh 19, GPR151 ag 2 and FBW7 activator 0.
`COC(=O)c1cccc(NC(=O)COc2ccccc2Br)c1` gave MITF inh 3, TEAD-YAP inh 43*, GPR151 ag 0 and FBW7 activator 0.
Screening CC(C)n1cnc2c(Nc3ccc(N4CCOCC4)cc3)nc(-c3ccc(C(N)=O)cc3)nc21 returned MITF inh 2, TEAD-YAP inh 32*, GPR151 ag -1 and FBW7 activator 0.
COc1ccc(/C=C/C(=O)N2c3ccccc3C(C)(c3ccc(C)cc3)CC2(C)C)c(OC)c1 (stereo not given) was read as MITF inh 7, TEAD-YAP inh -7, GPR151 ag 2 and FBW7 activator 0.
Screening COc1ccc(-c2csc(N3N=C(C)C(N=Nc4ccc(C(N)=O)cc4)C3=O)n2)cc1 (stereo not given) returned MITF inh 0, TEAD-YAP inh 0, GPR151 ag 0 and FBW7 activator 0.
Screening CC(=O)c1ccc(NC(=O)CC(C)c2ccccc2)cc1 (stereo not given) returned MITF inh 8, TEAD-YAP inh -18, GPR151 ag 2 and FBW7 activator 0.
Screening Cc1[nH]c2ccc(F)cc2c1CCNS(=O)(=O)c1cc([N+](=O)[O-])ccc1Cl returned MITF inh -6, TEAD-YAP inh 61*, GPR151 ag -2 and FBW7 activator 0.
For Oc1c(C(c2cccnc2)N2CCCC2)ccc2cccnc12 (stereo not given) the results were MITF inh 65*, TEAD-YAP inh 9, GPR151 ag 0 and FBW7 activator 0.
Screening COC(CNC1CCCc2c1[nH]c1ccc(C)cc21)OC (stereo not given) returned MITF inh 2, TEAD-YAP inh 14, GPR151 ag 0 and FBW7 activator 0.
For Cc1cccc(/C=C2/SC(=S)NC2=O)c1 the results were MITF inh 2, TEAD-YAP inh 5, GPR151 ag 5 and FBW7 activator 0.
Screening COc1ccc(OC)c(NC(=O)c2ccc(Cl)cc2Cl)c1 returned MITF inh 9, TEAD-YAP inh -8, GPR151 ag 0 and FBW7 activator 0.
For CCc1cccc(NS(=O)(=O)c2ccc3c4c2CC(=O)N4CC(C)S3)c1 (stereo not given) the results were MITF inh -3, TEAD-YAP inh 36*, GPR151 ag 0 and FBW7 activator 0.
For COCCn1nnnc1C(c1cc2cccc(C)c2[nH]c1=O)N1CCCCCC1 (stereo not given) the results were MITF inh 6, TEAD-YAP inh 7, GPR151 ag 0 and FBW7 activator 0.
`CCOc1ccc(/C=N/NC(=O)/C(=C/c2ccccc2O)NC(=O)c2ccccc2)cc1` gave MITF inh 31, TEAD-YAP inh 88*, GPR151 ag -8 and FBW7 activator 0.
Screening O=C(c1ccc2cncc(-c3ccccc3)c2n1)N1CCCCC1 returned MITF inh -16, TEAD-YAP inh 50*, GPR151 ag -1 and FBW7 activator -1.
`CCOc1ccc(/C=N/NC(=O)c2ccccc2NC(=O)c2ccc(OC)cc2)cc1` gave MITF inh -8, TEAD-YAP inh 55*, GPR151 ag 1 and FBW7 activator 0.
NC(=O)c1ccccc1NC(=O)c1ccc(CN2CCOCC2)cc1 was read as MITF inh 24, TEAD-YAP inh 36*, GPR151 ag 0 and FBW7 activator 0.
`COc1cc(OC)c(N2C(=O)NC3CC2(C)Oc2ccc([N+](=O)[O-])cc23)cc1Cl` (stereo not given) gave MITF inh 10, TEAD-YAP inh 4, GPR151 ag 0 and FBW7 activator 0.
Screening CC(C)=CCCC(C)C(=O)OCCOc1ccccc1 (stereo not given) returned MITF inh -3, TEAD-YAP inh -5, GPR151 ag 1 and FBW7 activator 0.
`COc1cc([N+](=O)[O-])ccc1-c1ccc(C(=O)Nc2cc(Cl)cc(Cl)c2)o1` gave MITF inh -4, TEAD-YAP inh 4, GPR151 ag -1 and FBW7 activator 0.
